Sampled rows, rich in hits. Any-hit rate of the full collection: about 5.7%.
Myeloid diff MLP = myeloid differentiation induction; ER-HoxA9 myeloid progenitors, lysozyme-GFP differentiation, flow cytometry; calls only at 10 µM; 360,000 tested, 1% active;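 active means normalized GFP-positive differentiation at or above the plate's own cutoff, the solvent-only control mean plus 3 SD; inconclusive means no clear call, values can overlap the other calls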;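 further: cells exposed to compound for four days before flow analysis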
GRIN3A LBD mod = NR3A (human) ligand-binding domain modulation; AID 1259313; Tm shift relative to glycine control, % at 25 µM; NR3A LBD differential scanning fluorimetry, Tm shift; 0% = protein alone, 100% = glycine-bound protein; 340,000 tested, 2.5% active;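 active means melting temperature shift of at least 10% of the positive control shift, at one fixed dose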
MPTP block = blocks calcium-induced mitochondrial swelling | 360,000 tested, 1.4% active | inhibition, % at 10 µM | isolated mouse mitochondria, Ca2+ swelling absorbance, 30 min | AID 602449;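 active means inhibition of 50% or more, scaled per plate between neutral and stimulator controls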;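 further: 0% = DMSO wells given calcium and 100% = 1 mM EGTA wells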
FAS TE block = blocks the thioesterase domain of human fatty acid synthase | P49327 | recombinant FAS-TE, OMFH fluorogenic substrate, fluorescence endpoint | inhibition, % at 15 µM | 360,000 tested, 0.67% active;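 active means compounds whose normalised, plate-corrected inhibition of enzyme fluorescence in the single-dose primary screen is 50% or more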;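 further: 0% = DMSO with enzyme and 100% = substrate without enzyme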
rCAG RNA binder = r(CAG) repeat RNA binding; TO-PRO-1 dye displacement fluorescence; inhibition, % at 3 µM; 370,000 tested, 1.3% active;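 active means inhibition above the plate cutoff, the mean of all test compounds on that plate plus 3 SD, cut at about 35% in these data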;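 further: 0% = DMSO alone and 100% = 100 µM mitoxantrone as full dye displacement; higher means more dye released from RNA so lower well fluorescence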
Numbers without * were called inactive; i = inactive; ? = inconclusive; · = not tested or not shown; + = active, no number.

SMILES	Myeloid diff MLP	GRIN3A LBD mod	MPTP block	FAS TE block	rCAG RNA binder
COc1cc([N+](=O)[O-])ccc1NC(=O)COC(=O)c1ccc(NC(N)=O)cc1	i	-1	0	2	-1
Cc1ccc(N2C(=O)c3ccccc3C2=O)cc1Cl	i	12*	-1	5	1
COC(=O)c1c(NC(=O)c2ccc(C(=O)c3ccccc3)cc2)sc2c1CC(C)(C)NC2(C)C	?	·	2	2	7
O=C(CCS(=O)(=O)c1ccccc1)Nc1ccc(N2CCN(Cc3ccccc3)CC2)cc1	+	2	0	-2	2
Cc1ccc(CNS(=O)(=O)c2c(C)[nH]c(C)c2C(=O)N2CCCCC2)cc1	i	0	1	-7	-3
COc1ccc(-c2cccc(NS(=O)(=O)c3cc([N+](=O)[O-])c(C)c([N+](=O)[O-])c3)c2)nn1	i	-1	7	29	57*
COC(=O)Cc1nnn2c1CC(OC)c1ccccc1-2 (stereo not given)	·	·	·	·	3
N#C/C(=C\c1cccs1)C(=O)c1ccccc1	i	14*	0	-7	1
CC1=CC(=C(C#N)c2nc3ccccc3s2)C=C(C)N1c1ccc(F)cc1	i	-1	1	-7	1
COC(=O)c1cc2c(c3c4cc(F)ccc4n(S(=O)(=O)c4ccc(OC)cc4)c13)C(=O)N(Cc1ccccc1OC)C2	·	·	·	·	14
O=C(N/N=C/c1ccc(O)cc1)c1ccc(NC(=O)c2ccccc2Br)cc1	i	18*	0	-1	11
Cc1sc2nc(COC(=O)c3ccc(N4CCCC4)c([N+](=O)[O-])c3)[nH]c(=O)c2c1C	+	0	1	11	11
COc1ccc(/C=N\NC(=O)c2ccccc2[N+](=O)[O-])cc1COc1c(F)c(F)c(F)c(F)c1F	i	10*	2	20	4
CCCc1c(-c2cccc(Br)c2)ncn1CCc1ccccc1OC	·	·	·	·	2
COc1cc(/C=C/C(=O)Nc2ccc(C(C)=O)cc2)cc(OC)c1OC	i	0	1	-7	2
O=C(CSc1ccc(Cl)cc1)Nc1ccc(-c2nc3ccccc3[nH]2)cc1	i	37*	1	-2	3
C=CCOc1cccc(C2C(C(=O)c3ccc(C)o3)=C(O)C(=O)N2c2nccs2)c1 (stereo not given)	+	1	-6	-25	1
Cc1cccn2c(CN3CCNC(=O)CC3)c(C(=O)N(C)CCc3ccccc3)nc12	i	0	1	-4	-7
Sc1oc(-c2ccccc2)cc1C=Nc1ccccc1	i	14*	2	19	14
COc1ccc(CCNC(=O)CSc2ccc(-c3cccs3)nn2)cc1	i	29*	6	-1	-5
CC1Cc2cc(-c3csc(NC(=O)Cc4ccccc4)n3)ccc2N1S(C)(=O)=O (stereo not given)	+	-1	2	48	8
CCCCS(=O)(=O)N1CCCc2nc(-c3ccc(F)cc3)ccc21	·	·	·	·	5
C=CCCC(=O)N1CCC(C(=O)NCC2COc3ccccc3O2)CC1 (stereo not given)	·	·	·	·	4
CC1CC(C)CN(CCCCOc2ccc([N+](=O)[O-])cc2)C1 (stereo not given)	i	2	1	-8	1
O=S(=O)(c1ccc(F)cc1)N1CCN(C(=S)NCC2CCCO2)CC1 (stereo not given)	i	1	0	-7	-4
SMILES	Myeloid diff MLP	GRIN3A LBD mod	MPTP block	FAS TE block	rCAG RNA binder
CC(=O)OCCCN1c2ccccc2Nc2nnc(-c3ccccc3)cc21	+	5	-1	0	-1
N#CC1=C(S)N(c2ccccc2)C(c2cccs2)NC1=O (stereo not given)	i	0	-1	-4	5
COc1ccc(NC(=O)c2ccc(NC(=O)CN3CCN(c4ccccc4O)CC3)cc2)cc1	i	·	0	1	13
CC(C)n1cnc2c(Nc3cccc(Cl)c3)nc(NCCCO)nc21	+	-1	-2	1	-5
Cc1ccc(NC(=O)c2nc[nH]c2C(=O)N2CCN(C(=O)OC(C)(C)C)CC2)cc1	i	12*	0	2	-5
COc1ccc(C(=O)NCCNc2ccc([N+](=O)[O-])cc2)cc1	i	14*	-3	3	3
CC1(C)OC(=O)C2=C(CC(CCc3ccccc3)OC2c2cccc(C(F)(F)F)c2)O1 (stereo not given)	·	·	·	·	2
COC(=O)C1=C(C(=O)OC)SC(=C2C(=S)C(C)(C)N(C(=O)CC(C)C)c3ccccc32)S1	i	-1	34	29	2
COc1ccc2o/c(=N\O)c(C(=O)Nc3ccc(C)cc3)cc2c1	i	16*	1	-181	4
CCOC(=O)c1cnn(-c2cc(C)cc(C)c2)c1N	i	0	-1	-1	-9
